Results published in the supplement of paper PMC6555819.

Key:
Assay in all cases: PBM binding z-score (relative to random genomic background probes); higher = stronger binding; sequences stand for … in GC…GCGATTGACAGCGTAGAATGAAGG
[1] = system: PPARg:RXRa DBDmut IVT, anti-RXR (DBD mutation: RXRa K156A/R161A, NR concentration 270 nM, RXRa partner concentration 90 nM)
Summary of the method: (§1)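 Scanned fluorescence from custom Agilent 4×180K protein-binding microarrays was regression-normalized. Binding z-scores use random background probes as reference. Ligand-free nuclear receptor dimers were incubated on the arrays for 1 h and detected with antibodies against each partner (one per run).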

[2] = system: PPARg:RXRa IVT, anti-PPARg (NR concentration 270 nM, RXRa partner concentration 90 nM)
Summary of the method: as §1

[3] = system: PPARg DBDmut:RXRa IVT, anti-PPARg (DBD mutation: PPARg1 K132A/R137A, NR concentration 270 nM, RXRa partner concentration 90 nM)
Summary of the method: as §1

[4] = system: PPARg DBDmut IVT, anti-PPARg (DBD mutation: PPARg1 K132A/R137A, NR concentration 270 nM)
Summary of the method: as §1

[5] = system: PPARg homodimer (NR concentration 180 nM)
Summary of the method: as §1

[6] = system: PXR:RXRa (NR concentration 270 nM, RXRa partner concentration 90 nM)
Summary of the method: as §1

[7] = system: PXR homodimer (NR concentration 270 nM)
Summary of the method: as §1

[8] = system: RARa:RXR (NR concentration 270 nM, RXRa partner concentration 90 nM)
Summary of the method: as §1

[9] = system: RARa homodimer (NR concentration 270 nM)
Summary of the method: as §1

[10] = system: RARb:RXRa (NR concentration 270 nM, RXRa partner concentration 90 nM)
Summary of the method: as §1

[11] = system: RARb homodimer (NR concentration 270 nM)
Summary of the method: as §1

[12] = system: RARg:RXRa (NR concentration 270 nM, RXRa partner concentration 90 nM)
Summary of the method: as §1

[13] = system: RARg homodimer (NR concentration 270 nM)
Summary of the method: as §1

[14] = system: RXRa DBDmut IVT, anti-RXR (DBD mutation: RXRa K156A/R161A, NR concentration 90 nM)
Summary of the method: as §1

[15] = system: RXRa homodimer (NR concentration 180 nM)
Summary of the method: as §1

[16] = system: THRa:RXRa (NR concentration 90 nM, RXRa partner concentration 90 nM)
Summary of the method: as §1

[17] = system: THRa homodimer (NR concentration 90 nM)
Summary of the method: as §1

[18] = system: VDR homodimer (NR concentration 270 nM)
Summary of the method: as §1

Sequence | PBM binding z-score [1] | PBM binding z-score [2] | PBM binding z-score [3] | PBM binding z-score [4] | PBM binding z-score [5] | PBM binding z-score [6] | PBM binding z-score [7] | PBM binding z-score [8] | PBM binding z-score [9] | PBM binding z-score [10] | PBM binding z-score [11] | PBM binding z-score [12] | PBM binding z-score [13] | PBM binding z-score [14] | PBM binding z-score [15] | PBM binding z-score [16] | PBM binding z-score [17] | PBM binding z-score [18]
TCTTGTAGATAAAAGGTTAAGAAAGCCGAAGCCT | 2.1 | 1.64 | 0.235 | 0.63 | 1.07 | 1.4 | 0.0184 | 1.84 | 0.655 | 1.91 | 1.42 | 1.43 | 0.971 | 1.2 | 2.28 | 1.14 | -0.62 | 0.00564
CAACCTAGGTCACAGAGGTCAAAGTCCGTGCGTA | 5.47 | 5.9 | 0.378 | -0.0572 | 6.18 | 6.95 | 12.5 | 7.87 | 2.8 | 5.39 | 5.82 | 7.61 | 7.92 | 3.68 | 8.52 | 4.55 | 3.1 | 7.57
CTAACAAGGTGAACAAGGTCGTTGATTACTATTC | 4.02 | 3.71 | 0.498 | 0.744 | 0.877 | 2.67 | 1.4 | 2.21 | 0.514 | 2.27 | 1.94 | 1.79 | 1.76 | 1.6 | 1.84 | 3.24 | 1.84 | 2.19
TGAATGAGGTTATAATATCAGGGAACGTTGCAAA | 0.771 | 1.75 | 1.25 | 0.939 | 0.756 | 1.08 | 0.111 | 1.59 | 0.0682 | 1.08 | 0.41 | 1.56 | 1.12 | 0.98 | 2.04 | 1.92 | 0.355 | 0.545
AGAACGACGGCAATGAGTTGATAGCACGGGTGGC | -0.438 | -0.402 | -0.484 | -0.862 | -0.865 | -0.631 | -0.242 | -0.819 | -0.419 | -0.448 | -0.961 | -0.245 | -0.185 | -0.402 | 0.0598 | -0.626 | -1.12 | -0.0582
CTACCAAGGGGAACAAGGTCGTTGATTACTATTC | 0.796 | 0.857 | -0.93 | 0.266 | 0.795 | 1.46 | 1.29 | 1.16 | -0.123 | 0.601 | 1.09 | 0.406 | 0.334 | 0.885 | 0.759 | 1.76 | 1 | 2
TCGAGTAGGTTACCAATGGCGCATTCAGCTTTCT | 3.69 | 2.51 | 0.479 | -0.462 | -0.236 | 0.00763 | -0.811 | 0.064 | -0.676 | 0.628 | 0.00418 | 0.036 | 0.0712 | 0.461 | 0.351 | -0.246 | -0.453 | -0.613
TCGCCTAGGTCAGATCGGGCCAGTATACGCTATA | 1.92 | 1.11 | -0.622 | -0.724 | -0.2 | 1.23 | -0.531 | 1.05 | -0.742 | 3.12 | 2.21 | 2.39 | 3.24 | 0.643 | 1.38 | 3.98 | 0.0988 | -0.139
CCGACTGGGGCAGAAAGGTTACCGTACCATCCGG | 1.72 | 2.39 | -1.2 | -1.01 | 0.541 | 1.02 | -0.429 | 1.79 | -0.282 | 1.84 | 2.49 | 1.52 | 1.28 | -0.805 | 1.84 | 1.18 | -0.556 | -0.155
ATCGAAAGGTGGAGGTGAGTATAGAGAAAGGGAA | -0.413 | 0.772 | -0.138 | -0.168 | 0.613 | 0.147 | 0.659 | 0.0317 | 1.06 | 1.28 | 1.16 | 0.536 | 0.711 | -0.665 | 0.164 | 0.67 | 0.48 | 0.297
ACTTACCGGTCAACGAGGTTATAGCACGCGTATA | 1.22 | 1.9 | 0.959 | 1.45 | 1.88 | 2.33 | 1.42 | 2.38 | 1.15 | 3.08 | 2.92 | 3.45 | 3.85 | 1.25 | 2.27 | 2.69 | 1.21 | 2.26
CTAGACAGGTGAAAGGTAACTCAGTCTGGTACGC | 1.94 | 3.43 | 0.142 | 0.0221 | 0.635 | 0.951 | -0.397 | 1.91 | -0.0814 | 1.22 | 0.55 | 1.36 | 0.619 | -0.39 | 2.23 | 0.865 | -0.398 | -0.464
TAGCCTAGGTCATTGGCCAGTATACCACGCGAAC | 1.38 | 2.72 | 0.244 | -0.771 | 1.49 | 1.56 | -0.368 | 2.16 | -0.259 | 3.57 | 2.76 | 3.66 | 3.92 | 1.68 | 3.22 | 2.66 | 0.992 | 1.26
ATCTCTAGGTATCCAAGTTCAGTGAATGCCGAAC | 0.377 | 0.859 | 0.495 | 0.766 | 1.01 | 1.5 | 1.56 | 0.618 | 0.883 | 0.966 | 1.46 | 0.373 | 0.76 | 0.842 | 0.354 | 0.837 | 0.736 | 2.5
ATCTCTAGGTAATAAGTTCAGTGAAAGAGAGGAC | 2.07 | 2.06 | 1.58 | 1.43 | 1.52 | 1.7 | 2.13 | 0.943 | 1.54 | 1.83 | 2.13 | 1.53 | 1.59 | 1.23 | 0.755 | 1.64 | 1.31 | 2.41
